Screening data as filed in PubChem.
Sampled rows, rich in hits. Any-hit rate of the full collection: about 12%.
Lassa entry inh – inhibitors of Lassa virus binding or cell entry; Lassa virus pseudotype entry inhibition, cell reporter; 300,000 compounds, 1.2% hits; Potency, µM (titrated, usually from 37.9 µM), actives largely listed as inhibitors; calls by dose curve; tested in HEK293 cells; also: nearly all actives have a fitted effect of over 50% in size
Cycloheximide cs – counter-screen hit for Shiga toxin inhibitors, cycloheximide; cell reporter, cycloheximide protein synthesis inhibition counterscreen; AID 2314; max response, %; 300,000 compounds, 12% hits; in the data active = max response mostly above about 13%, no sharp cut-off; inactive = mostly below about 14%; also: read at 38.3 µM for the half of the compounds with a filed dose
Shiga toxin inh – inhibitors of Shiga toxin in Vero cells | Vero cells, Shiga toxin protein synthesis inhibition reporter | inhibition, % at 38.7 µM | AID 2315 | 290,000 compounds, 9.2% hits; in the data active = inhibition mostly above about 28%, no sharp cut-off; inactive = mostly below about 43%
MARV entry inh – blocks Marburg virus binding to or entry into cells | Marburg virus pseudotyped entry inhibition, cell reporter | Potency, µM (highest dose often 37.8 µM), usual class: inhibitors | 300,000 compounds, 1.8% hits | AID 540276; calls by dose curve; tested in HEK293 cells
A number is an active result; n = inactive; u = inconclusive; x = not tested or not shown; ! = a repeat was not active.

SMILES | Lassa entry inh | Cycloheximide cs | Shiga toxin inh | MARV entry inh
N=C1c2ccccc2CN1c1cccc([N+](=O)[O-])c1 | n | n | n | n
O=C(O)c1cccc(NCc2cccnc2)c1 | n | n | n | u
CCOC(=O)C1C(c2ccc(C(=O)O)cc2)NC(=O)NC1(O)C(F)(F)F (stereo not given) | n | n | n | n
Cc1cc(C)cc(N(CC(=O)NCc2ccco2)C(=O)c2snc(C(N)=O)c2N)c1 | n | 33 | 36 | n
Nc1ccccc1S(=O)(=O)Nc1cccc2cccnc12 | x | n | n | x
COc1ccc(/C=C/C(=O)c2oc3ccc(F)cc3c2C)cc1 | n | n | n | n
CC(C)(C)C(=O)N1CCN(c2nc3c(F)cccc3s2)CC1 | n | x | x | x
O=C1CC(Sc2nnnn2-c2ccccc2)C(=O)N1c1cccc(Cl)c1 (stereo not given) | u | 20 | n | u
Cc1cccc(C2c3[nH]c4ccccc4c3CCN2C(=O)c2ccc(=O)[nH]c2)n1 (stereo not given) | x | n | n | x
O=C(CNS(=O)(=O)c1c(Cl)cccc1Cl)OCc1csc(-c2ccccc2)n1 | n | 18 | n | n
CCCN(C(=O)c1cc(S(=O)(=O)N2CCCCCC2)ccc1OC)C1CCS(=O)(=O)C1 (stereo not given) | n | x | x | n
O=C(Nc1cc(C(F)(F)F)ccc1F)C1CCCC1 | n | n | n | n
Cc1cc(NC(=O)NCc2ccco2)ccc1NC(=O)NCc1ccco1 | n | x | x | n
Cc1cccc(C(=O)Nc2ccc(C(=O)/C=C/c3cccnc3)cc2)c1 | u | 23.7 | n | u
COC(=O)Cc1c(C)c2ccc(OCc3nn[nH]n3)c(C)c2oc1=O | n | n | n | n
O=C(Oc1ccccc1/C=C\C(=O)c1cc2ccccc2o1)c1cccc(F)c1 | u | 37.4 | 40.7 | u
CN(Cc1nc2ccccc2c(=O)[nH]1)Cc1nc2ccsc2c(=O)[nH]1 | n | n | n | n
O=C(/C=C/c1ccco1)NCCc1ccccc1 | n | 47 | 81 | n
Cc1ccc(S(=O)(=O)C2(C(=O)Nc3ccc(Br)cc3)CC2)cc1 | n | 31.6 | n | n
CSc1nnc(-c2ccc(Br)s2)n1C | n | 47 | 69 | n
Cc1cccc(NC(=O)/C(C#N)=C/c2ccc(C)o2)c1 | n | x | x | x
Cc1cc(C)c(C(=O)COC(=O)c2cccc(S(=O)(=O)NCc3ccccc3)c2)cc1C | u | 22.5 | n | u
CSc1snc(SCC(N)=O)c1C#N | n | n | n | u
COc1ccc2oc(C(=O)OCC(=O)NC3CCCC3)c(C)c2c1 | n | 38 | 71 | u
CCN(CC)C(=O)C1CCN(C(=O)c2oc3ccc(C)cc3c2C)CC1 | n | 17.1 | n | n
SMILES | Lassa entry inh | Cycloheximide cs | Shiga toxin inh | MARV entry inh
COc1ccc(C(=O)Nc2cnc(NC(=O)c3cccs3)cc2C)cc1 | u | 46 | n | u
O=C(Nc1nccs1)c1ccc(-c2ccc([N+](=O)[O-])cc2)o1 | n | 26 | 120 | n
Cc1cccc(OCC(=O)Nc2ccncc2)c1C | u | 12.4 | n | u
CC(=O)Nc1ccc(NC(=O)C(C)OC(=O)C2CCCCC2)cc1 (stereo not given) | n | x | x | u
COc1cccc(-c2cc(C(F)(F)F)n3ncc(C(=O)O)c3n2)c1 | n | n | n | n
N#CCSc1nnc(Nc2ccccc2)s1 | n | n | n | n
Cc1cccc(NC(=O)c2cnc3sccn3c2=O)c1 | x | 56 | 77 | x
C=CCOC(=O)C1=C(C)NC(SCC(=O)Nc2ccc(C)c(Cl)c2)=C(C#N)C1c1ccco1 (stereo not given) | n | n | n | 10µM
O=C(OCC(=O)N1CCc2ccccc21)c1ccc[n+]([O-])c1 | n | n | n | n
O=C1CCC/C1=C/Nc1ccc2c(c1)OCO2 | n | 42 | 95 | n
Cn1nc(C(=O)OCC(=O)c2ccccc2)c2ccccc2c1=O | n | x | x | n
c1ccc2c(c1)ncc1cccn12 | n | n | n | n
O=C(/C=C/c1ccc(S(=O)(=O)N2CCOCC2)cc1)OCC(=O)c1ccc([N+](=O)[O-])cc1 | x | n | n | n
N#CC1(c2ccc(NC(=O)c3ccccc3)cc2)CCCC1 | x | 47 | 135 | x
O=C(CCc1nnc(-c2ccc3c(c2)OCO3)o1)N1CCC(c2ccc(F)cc2)C1 (stereo not given) | n | 31 | 108 | u
Cc1noc(C)c1COc1ccc(C(=O)NCc2ccccn2)cc1 | n | n | n | n
COc1cccc(NC(=O)c2ccc(-n3cnnn3)cc2)c1 | n | n | n | n
CCOC(=O)N1CCN(S(=O)(=O)c2ccc(C(=O)NNc3nc4cc(C)cc(C)c4s3)cc2)CC1 | u | n | n | 21µM
CCc1ccc(N(C(=O)c2csnn2)C(C(=O)NC(C)(C)C)c2ccccn2)cc1 (stereo not given) | n | 29.4 | 76.0 | u
c1cnc(N2CCN(c3ncnc4c3oc3ccccc34)CC2)nc1 | x | n | n | n
CCc1ccc(/C(C)=N/NC(=O)C(O)c2ccccc2)s1 (stereo not given) | u | x | x | n
CCOC(=O)C1CCN(C(c2cccc(F)c2)c2c(O)cc(C)n(Cc3ccco3)c2=O)CC1 (stereo not given) | n | x | x | x
CCn1cc(C(=O)NC[C@H]2CCCO2)c(=O)c2cc(F)c(N3CCN(C)CC3)cc21 | x | x | x | n
O=C(Nc1cccc(NC(=O)c2ccc(-c3ccc(Br)cc3)o2)c1)c1ccccc1 | n | n | n | u
O=C(NCc1ccccc1Cl)c1cc2ccccc2oc1=O | n | n | x | n
SMILES | Lassa entry inh | Cycloheximide cs | Shiga toxin inh | MARV entry inh
CC(C)(c1ccccc1)c1ccc(OCCn2cnc3ccccc3c2=O)cc1 | n | n | n | n
CN(C)S(=O)(=O)c1ccc(SCC(=O)Nc2ccc3c(c2)OCCO3)nc1 | n | x | x | u
CCOC(=O)c1sc(NC(=O)CN2CCN(c3ccccc3)CC2)nc1C | n | n | n | u
CCn1nnnc1SCC(=O)c1ccc2c(c1)OCCO2 | n | 51.8 | 113.4 | n
Cc1ccccc1CSCC(=O)N1CCN(c2ccccc2)CC1 | n | 23.1 | 70.3 | u
COc1cccc(-n2c([S-])c(C(=O)Nc3ccc(S(=O)(=O)N4CCOCC4)cc3)[n+]3cc(C(N)=O)ccc23)c1 | n | n | n | n
CCCCC(Sc1nc(N)c(NC(=O)c2ccc(OC)cc2)c(=O)[nH]1)C(=O)O (stereo not given) | n | n | n | n
CN(Cc1ccc(Cl)cc1Cl)C(=O)CNC(=O)c1ccco1 | n | n | n | n
Cn1cnc2c(=O)[nH]cc([N+](=O)[O-])c21 | x | n | n | x
O=C(N/N=C/c1ccc(Cl)c([N+](=O)[O-])c1)c1ccc2nc[nH]c2c1 | n | n | n | n
COc1ccc(NC(=O)c2cc(C3CC3)on2)c(OC)c1 | x | 33 | 47 | x
Cc1cc(-n2c(C)cc(C(=O)CSc3ncnc4ccccc34)c2C)no1 | u | n | n | 9.2µM
CCc1ccc(-n2nc3ccc(NC(=O)c4ccc5c(c4)OCO5)cc3n2)cc1 | n | n | n | n
O=C(c1cc(Br)c[nH]1)N1CCSCC1 | n | n | n | n
O=C(Nc1ccccc1)C1=C[C@@H](C2CC2)C[C@@H](OCc2ccc(CO)cc2)O1 | x | 35.4 | 47.3 | x
CCCN1C(=O)c2ccc(C(=O)NC3=NCCS3)cc2C1=O | n | 14.5 | n | n
CN(C)S(=O)(=O)N1CCC(Oc2ccc(C(=O)NCCc3cscn3)cc2)CC1 | n | n | n | n
Cn1cc(C(=O)N/N=C/C(Br)=C\c2ccccc2)ccc1=O | u | n | n | u
CC(C)(C)C(=O)N1CCN(c2nc3ccc(Cl)cc3s2)CC1 | n | 19 | 80 | n
CCOc1ccc(OCCSc2nc(C)cc(=O)[nH]2)cc1 | u | 29.8 | 124.2 | u
COc1ccc(CC(=O)Oc2ccc(F)cc2)cc1 | x | n | n | x
Cc1nn(-c2ccccc2)c2sc(C(=O)N3CCOCC3)cc12 | u | 43.2 | 44.0 | u
